# Assay results as given in PubChem BioAssay (NCATS).
# Results filed as inconclusive are left out. Activity calls are given as the source filed them. Calls come from the whole dose curve; as a rule, active = well fitted cell-killing curve with a large enough effect; inconclusive = small, poorly fitted or top-dose-only effect; inactive = no such curve, though single readings can be large or run the other way.
# Experiment: qHTS of pediatric cancer cell lines to identify multiple opportunities for drug repurposing: Primary screen for A673 cells (AID 1347092); note: nearly all actives have a fitted effect of over 45% in size
# Details: A673 Ewing sarcoma viability, CellTiter-Glo ATP luminescence, 48 h; series mostly up to 46 µM; activity change, negative = cytotoxic: at the top concentration
# Method in brief: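 Luminescence from CellTiter-Glo, taken after 15 min at room temperature, served as the proxy for metabolically active cells following 48 h treatment. Both potency and efficacy were taken from curves fitted to the titration data.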
# % is set by controls: 0 for no effect and ±100 for the full control effect; potency is the fitted concentration of half-maximal effect.
Compound,Potency,"activity change, negative = cytotoxic"
C[C@H]1O[C@@H](O[C@H]2[C@@H](O)C[C@H](O[C@H]3[C@@H](O)C[C@H](O[C@H]4CC[C@@]5(C)[C@H](CC[C@@H]6[C@@H]5CC[C@]5(C)[C@@H](C7=CC(=O)OC7)CC[C@]65O)C4)O[C@@H]3C)O[C@@H]2C)C[C@H](O)[C@@H]1O,13.3 nM (active),
CC(C)CC(N(C)C)C1(c2ccc(Cl)cc2)CCC1 (stereo unspecified),inactive,
Cn1cc(C2=C(c3cn(C4CCN(Cc5ccccn5)CC4)c4ccccc34)C(=O)NC2=O)c2ccccc21,3720 nM (active),
Cc1sc2c(c1C)C(c1ccc(Cl)cc1)=N[C@@H](CC(=O)OC(C)(C)C)c1nnc(C)n1-2,469 nM (active),
CCN(CC)CCN1C(=O)CN=C(c2ccccc2F)c2cc(Cl)ccc21,,-8.19% (inactive)
CN(C)CCN(C)CCc1ccc(Cl)c(Cl)c1,,8.04% (inactive)
